Source: PubChem BioAssay (EPA / NIEHS)
Calls of active or inactive are those of the source. Rule for the calls: active = hit-call score of the fitted dose curve at least 0.9, where 1 is the maximum; inactive = score below 0.9.

Tests used:
Settings in all cases: mRNA level, 48 h; actives raise or lower the signal
[1] = read-out: growth arrest and DNA damage 45 (GADD45B), GADD45B (gene 4616); assay: LTEA_HepaRG_GADD45B: Life Technologies and Expression Analysis (LTEA) Assay for growth arrest and DNA damage 45 (GADD45B) using HepaRG (AID 2283461)
In short: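 HepaRG, ~100,000 cells/well, 48 h plating; serum-free induction medium; cpd 100 uM top, half-log x8, 0.5% DMSO, duplicate, 48 h; lysis in RLT, RNA isolation, qRT-PCR; norm ACTB/GAPDH/POLR2A; bidirectional fit vs DMSO.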

[2] = read-out: ABC Transporter (ABCC3), ABCC3 (gene 8714); assay: LTEA_HepaRG_ABCC3: Life Technologies and Expression Analysis (LTEA) Assay for ABC Transporter (ABCC3) using HepaRG (AID 2283462)
In short: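 Human HepaRG, 48 h dosing, 8-pt half-log series from 100 uM, 0.5% DMSO vehicle, duplicates. ABCC3 mRNA by TaqMan qRT-PCR, housekeeping-normalized; bidirectional curve fit vs DMSO.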

[3] = read-out: ABC Transporter (ABCB11), ABCB11 (gene 8647); assay: LTEA_HepaRG_ABCB11: Life Technologies and Expression Analysis (LTEA) Assay for ABC Transporter (ABCB11) using HepaRG (AID 2283463)
In short: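 Differentiated human HepaRG cells in serum-free induction medium, dosed in duplicate for 48 h. Eight-point half-log series from 100 uM in 0.5% DMSO; ABCB11 mRNA by qRT-PCR, normalized to ACTB, GAPDH, POLR2A, fitted bidirectionally versus DMSO.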

[4] = read-out: ABC Transporter (ABCC2), ABCC2 (gene 1244); assay: LTEA_HepaRG_ABCC2: Life Technologies and Expression Analysis (LTEA) Assay for ABC Transporter (ABCC2) using HepaRG (AID 2283464)
In short: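 HepaRG, 48 h post-plating; serum-free induction medium; cpd 8-pt, 100 uM top, half-log, 0.5% DMSO, duplicate, 48 h. Readout: ABCC2 mRNA by qRT-PCR, norm. ACTB/GAPDH/POLR2A. Bidirectional fit vs DMSO baseline.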

[5] = read-out: Broad substrate specificity ATP-binding cassette transporter ABCG2 (Homo sapiens) (UniProt Q9UNQ0); assay: LTEA_HepaRG_ABCG2: Life Technologies and Expression Analysis (LTEA) Assay for ABC Transporter (ABCG2) using HepaRG (AID 2283465)
In short: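 Differentiated HepaRG cells were exposed for 48 h in serum-free induction medium to 8 half-log concentrations, top 100 uM, in 0.5% DMSO. ABCG2 mRNA was measured by qRT-PCR, normalized to ACTB, GAPDH and POLR2A, with bidirectional fitting versus DMSO.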

[6] = read-out: ATP-citrate lyase (ACLY), ACLY (gene 47); assay: LTEA_HepaRG_ACLY: Life Technologies and Expression Analysis (LTEA) Assay for ATP-citrate lyase (ACLY) using HepaRG (AID 2283466)
In short: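 Differentiated HepaRG cells exposed 48 h in serum-free induction medium to eight half-log concentrations up to 100 uM in 0.5% DMSO, duplicates. Transcript measured by Fluidigm TaqMan qRT-PCR, normalized to ACTB, GAPDH, POLR2A; bidirectional fit versus DMSO.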

[7] = read-out: Peroxisomal acyl-coenzyme A oxidase 1 (ACOX1) gene, ACOX1 (gene 51); assay: LTEA_HepaRG_ACOX1: Life Technologies and Expression Analysis (LTEA) Assay for Peroxisomal acyl-coenzyme A oxidase 1 (ACOX1) gene using HepaRG (AID 2283467)
In short: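 HepaRG cells, plated 48 h then switched to serum-free induction medium, were exposed in duplicate for 48 h to 8-point half-log concentrations up to 100 uM in 0.5% DMSO. ACOX1 mRNA was measured by qRT-PCR, normalized to ACTB/GAPDH/POLR2A, and fitted bidirectionally versus DMSO.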

[8] = read-out: Alkaline Phosphatase, Placental (ALPP) gene, ALPP (gene 250); assay: LTEA_HepaRG_ALPP: Life Technologies and Expression Analysis (LTEA) Assay for Alkaline Phosphatase, Placental (ALPP) gene using HepaRG (AID 2283468)
In short: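 HepaRG, 48 h plating then 48 h dosing, serum-free induction medium, 0.5% DMSO. 8 conc, half-log, max 100 uM, duplicates. Endpoint: ALPP transcript by qRT-PCR, housekeeping-normalized; gain or loss fitted vs DMSO.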

[9] = read-out: Bcl-2 (BAD) gene, BAD (gene 572); assay: LTEA_HepaRG_BAD: Life Technologies and Expression Analysis (LTEA) Assay for Bcl-2 (BAD) gene using HepaRG (AID 2283469)
In short: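 Differentiated HepaRG cells were exposed in duplicate in 0.5% DMSO for 48 h to eight-point half-log concentrations up to 100 uM. BAD mRNA was measured by Fluidigm TaqMan qRT-PCR, normalized to ACTB, GAPDH and POLR2A, and fitted bidirectionally against DMSO.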

[10] = read-out: Bcl-2 (BAX) gene, BAX (gene 581); assay: LTEA_HepaRG_BAX: Life Technologies and Expression Analysis (LTEA) Assay for Bcl-2 (BAX) gene using HepaRG (AID 2283470)
In short: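 HepaRG (human liver), 48 h exposure, duplicate wells. 8-pt curve, half-log from 100 uM, 0.5% DMSO. BAX transcript by TaqMan qRT-PCR; ACTB/GAPDH/POLR2A normalization; gain or loss vs DMSO baseline.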

[11] = read-out: adenosine kinase (ADK) gene, ADK (gene 132); assay: LTEA_HepaRG_ADK: Life Technologies and Expression Analysis (LTEA) Assay for adenosine kinase (ADK) gene using HepaRG (AID 2283471)
In short: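 ADK expression quantified by qRT-PCR, normalised to three housekeeping genes, after 48 h exposure of HepaRG cells to eight concentrations (top 100 uM, half-log steps, duplicate, 0.5% DMSO). Up- or down-regulation fitted relative to vehicle.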

[12] = read-out: Alpha-fetoprotein (AFP) gene, AFP (gene 174); assay: LTEA_HepaRG_AFP: Life Technologies and Expression Analysis (LTEA) Assay for Alpha-fetoprotein (AFP) gene using HepaRG (AID 2283472)
In short: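 HepaRG, single lot; 48 h post-plating -> serum-free induction medium; cpd 8-pt, 100 uM top, half-log, 0.5% DMSO, duplicate, 48 h. RNA -> qRT-PCR AFP, norm ACTB/GAPDH/POLR2A. Bidirectional fit vs DMSO.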

BCL2L11 (gene 10018) = assay: LTEA_HepaRG_BCL2L11: Life Technologies and Expression Analysis (LTEA) Assay for Bcl-2 (BCL2L11) gene using HepaRG (AID 2283473)
In short: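 Read-out is BCL2L11 transcript level by qRT-PCR, normalized to three housekeeping genes and fitted bidirectionally against 0.5% DMSO vehicle. HepaRG cells received chemicals for 48 h in serum-free induction medium, 100 uM down in half-log dilutions.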

[13] = read-out: Apolipoprotein A-V (APOA5) gene, APOA5 (gene 116519); assay: LTEA_HepaRG_APOA5: Life Technologies and Expression Analysis (LTEA) Assay for Apolipoprotein A-V (APOA5) gene using HepaRG (AID 2283474)
In short: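 Readout is APOA5 transcript level by qRT-PCR on Fluidigm dynamic arrays, normalized to three housekeeping genes. HepaRG cultures received chemicals for 48 h at up to 100 uM (half-log steps, 0.5% DMSO), with gain or loss scored relative to DMSO.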

[14] = read-out: Apoptosis regulator Bcl-2 (Homo sapiens) (UniProt P10415); assay: LTEA_HepaRG_BCL2: Life Technologies and Expression Analysis (LTEA) Assay for Bcl-2 gene using HepaRG (AID 2283475)
In short: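 HepaRG, plated 48 h then switched to serum-free induction medium; dosed 48 h, 8 conc. (max 100 uM, half-log steps), duplicate, 0.5% DMSO. Lysis in RLT, RNA isolated, TaqMan qRT-PCR for BCL2; ACTB/GAPDH/POLR2A normalisation; bidirectional fit vs DMSO.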

[15] = read-out: Bcl-2 (BID) gene, BID (gene 637); assay: LTEA_HepaRG_BID: Life Technologies and Expression Analysis (LTEA) Assay for Bcl-2 (BID) gene using HepaRG (AID 2283476)
In short: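 Transcript levels of BID, measured by qRT-PCR and normalized to three housekeeping genes, were fitted bidirectionally against DMSO controls. Cells were HepaRG, dosed 48 h at up to 100 uM.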

Caspase-3 (Homo sapiens) = Caspase-3 (Homo sapiens) (UniProt P42574); assay: LTEA_HepaRG_CASP3: Life Technologies and Expression Analysis (LTEA) Assay for cysteine-aspartic acid protease (CASP3) using HepaRG (AID 2283477)
In short: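 Read-out is CASP3 mRNA level by TaqMan qRT-PCR in human HepaRG cells after 48 h chemical exposure. Eight half-log concentrations topping at 100 uM were tested in 0.5% DMSO; gain or loss was fitted relative to DMSO.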

[16] = read-out: Cytochrome P450 (CYP24A1), CYP24A1 (gene 1591); assay: LTEA_HepaRG_CYP24A1: Life Technologies and Expression Analysis (LTEA) Assay for Cytochrome P450 (CYP24A1) using HepaRG (AID 2283478)
In short: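 HepaRG, 48 h chemical exposure, 8-pt half-log CRC from 100 uM, 0.5% DMSO vehicle, duplicates. Endpoint: CYP24A1 mRNA by Fluidigm TaqMan qRT-PCR, normalized ACTB/GAPDH/POLR2A; gain/loss fit vs DMSO.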

[17] = read-out: Cytochrome P450 (CYP1A2), CYP1A2 (gene 1544); assay: LTEA_HepaRG_CYP1A2: Life Technologies and Expression Analysis (LTEA) Assay for Cytochrome P450 (CYP1A2) using HepaRG (AID 2283479)
In short: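 CYP1A2 transcript induction or loss, quantified by Fluidigm qRT-PCR against three housekeeping genes, was fitted bidirectionally against 0.5% DMSO controls. Human HepaRG cells received eight half-log concentrations from 100 uM over 48 h.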

[18] = read-out: cysteine-aspartic acid protease (CASP8), CASP8 (gene 841); assay: LTEA_HepaRG_CASP8: Life Technologies and Expression Analysis (LTEA) Assay for cysteine-aspartic acid protease (CASP8) using HepaRG (AID 2283480)
In short: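 Differentiated HepaRG cells in serum-free induction medium, 48 h exposure, eight-point half-log series from 100 uM in 0.5% DMSO, duplicates. CASP8 mRNA by qRT-PCR, normalized to ACTB, GAPDH, POLR2A; bidirectional fit versus DMSO.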

Measured: AC50

Sequence of Apoptosis regulator Bcl-2 (Homo sapiens) (P10415 whole entry, looked up): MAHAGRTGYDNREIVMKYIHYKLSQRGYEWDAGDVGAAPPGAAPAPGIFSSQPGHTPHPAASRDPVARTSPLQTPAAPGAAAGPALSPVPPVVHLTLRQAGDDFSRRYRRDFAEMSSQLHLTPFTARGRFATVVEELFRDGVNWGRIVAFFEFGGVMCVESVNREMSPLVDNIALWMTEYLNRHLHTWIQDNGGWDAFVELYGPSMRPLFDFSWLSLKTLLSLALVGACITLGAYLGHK
Sequence of Caspase-3 (Homo sapiens) (P42574 whole entry, looked up): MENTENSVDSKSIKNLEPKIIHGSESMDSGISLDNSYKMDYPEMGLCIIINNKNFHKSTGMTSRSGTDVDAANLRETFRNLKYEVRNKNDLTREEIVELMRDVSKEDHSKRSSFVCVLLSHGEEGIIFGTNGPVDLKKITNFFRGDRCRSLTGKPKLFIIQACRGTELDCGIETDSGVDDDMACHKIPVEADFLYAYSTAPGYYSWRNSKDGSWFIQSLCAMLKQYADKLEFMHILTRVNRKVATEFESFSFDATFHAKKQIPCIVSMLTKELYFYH
Sequence of Broad substrate specificity ATP-binding cassette transporter ABCG2 (Homo sapiens) (Q9UNQ0 whole entry, looked up): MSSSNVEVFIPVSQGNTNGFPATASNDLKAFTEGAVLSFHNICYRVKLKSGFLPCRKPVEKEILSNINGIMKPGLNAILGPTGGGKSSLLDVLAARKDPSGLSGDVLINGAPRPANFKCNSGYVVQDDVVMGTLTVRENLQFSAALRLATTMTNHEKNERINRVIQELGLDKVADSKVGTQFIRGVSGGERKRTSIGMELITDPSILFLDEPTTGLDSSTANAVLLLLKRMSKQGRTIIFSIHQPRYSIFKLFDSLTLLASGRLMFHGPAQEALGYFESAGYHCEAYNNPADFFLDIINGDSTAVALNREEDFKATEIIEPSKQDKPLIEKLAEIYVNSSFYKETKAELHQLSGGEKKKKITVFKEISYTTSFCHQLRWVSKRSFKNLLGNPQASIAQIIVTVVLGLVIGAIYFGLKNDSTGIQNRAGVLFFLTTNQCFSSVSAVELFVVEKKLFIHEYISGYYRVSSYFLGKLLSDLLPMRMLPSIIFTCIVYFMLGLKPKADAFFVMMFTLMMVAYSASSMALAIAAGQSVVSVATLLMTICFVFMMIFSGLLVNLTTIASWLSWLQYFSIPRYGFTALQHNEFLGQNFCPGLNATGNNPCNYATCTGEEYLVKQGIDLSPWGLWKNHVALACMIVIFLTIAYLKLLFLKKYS

CCOC(=O)c1ccc(C2CCC(NC[C@H](O)COc3ccc(O)c(NS(C)(=O)=O)c3)CC2)cc1 (stereo partly drawn)
active: [8] 1.83 µM | [14] 2.75 µM
inactive: [1] | [2] | [3] | [4] | [5] | [6] | [7] | [9] | [10] | [11] | [12] | BCL2L11 (gene 10018) | [13] | [15] | Caspase-3 (Homo sapiens) | [16] | [17] | [18]

CN(C)c1ccc(N=NS(=O)(=O)O)cc1
inactive: [2] | [4] | [5] | [6] | [8] | [9] | [10] | [11] | [12] | BCL2L11 (gene 10018) | [14] | [15] | Caspase-3 (Homo sapiens) | [16]
active: [1] 31 µM | [3] 21 µM | [7] 12.9 µM | [13] 12.8 µM | [17] 13.8 µM

COc1ccc(/C=C/S(=O)(=O)NC(=O)c2ccc(C)cc2Cl)cc1
active: [3] 79.3 µM
inactive: [1] | [2] | [4] | [5] | [6] | [7] | [8] | [9] | [10] | [11] | [12] | BCL2L11 (gene 10018) | [13] | [14] | [15] | Caspase-3 (Homo sapiens) | [16] | [17]

O=C(OC[C@H]1O[C@@H](OC(=O)c2cc(O)c(O)c(OC(=O)c3cc(O)c(O)c(O)c3)c2)[C@H](OC(=O)c2cc(O)c(O)c(OC(=O)c3cc(O)c(O)c(O)c3)c2)[C@@H](OC(=O)c2cc(O)c(O)c(OC(=O)c3cc(O)c(O)c(O)c3)c2)[C@@H]1OC(=O)c1cc(O)c(O)c(OC(=O)c2cc(O)c(O)c(O)c2)c1)c1cc(O)c(O)c(OC(=O)c2cc(O)c(O)c(O)c2)c1
inactive: [1] | [6] | [7] | [9] | [10] | [11] | Caspase-3 (Homo sapiens) | [16] | [17]
active: [2] 9.66 µM | [3] 7.96 µM | [4] 15.2 µM | [5] 8.88 µM | [8] 3.31 µM | [12] 8.86 µM | BCL2L11 (gene 10018) 15.2 µM | [13] 6.96 µM | [14] 28.4 µM | [15] 7.63 µM | [18] 9.48 µM

O=C(NS(=O)(=O)/C=C/c1ccccc1)c1ccc(F)cc1Cl
active: [3] 50 µM | [4] 4.56 µM | [12] 18.9 µM
inactive: [1] | [2] | [5] | [6] | [7] | [8] | [9] | [10] | [11] | BCL2L11 (gene 10018) | [13] | [14] | [15] | Caspase-3 (Homo sapiens) | [16] | [17] | [18]

CCc1cc(SCc2sc(-c3ccc(C(F)(F)F)cc3)nc2CN2CCN(c3ccc(OC)cc3)CC2)ccc1OCC(=O)O
inactive: [13] | Caspase-3 (Homo sapiens) | [16] | [17]
active: [1] 92.7 µM | [2] 90.3 µM | [3] 8.6 µM | [4] 93.3 µM | [5] 7.49 µM | [6] 93.4 µM | [7] 92.7 µM | [8] 6.34 µM | [9] 87 µM | [10] 97.2 µM | [11] 90.9 µM | [12] 7.69 µM | BCL2L11 (gene 10018) 89.4 µM | [14] 8.96 µM | [15] 0.206 µM | [18] 15.8 µM
